Source: PubChem BioAssay AID1490 (National Center for Advancing Translational Sciences (NCATS), 2009)
The whole screen tested about 310,000 compounds, of which about 11,000 (3.5%) were called active. Inconclusive results (about 4%) are left out. What follows is part of a selection rich in actives, with near analogues and random picks from the rest. A number with no mark means an inactive call. The call rests on the fitted dose curve; in most records, active means well fitted inhibition curve with a large enough effect; inconclusive means small, poorly fitted or top-dose-only effect, or another doubt; inactive means no such curve, though single readings can be large or run the other way.

Molecular target: 4'-phosphopantetheinyl transferase ffp (Bacillus subtilis) (UniProt Q9F4F7)
Test: qHTS Assay for Inhibitors of Bacillus subtilis Sfp phosphopantetheinyl transferase (PPTase);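 further: the enzyme is Sfp with the accession as filed and its product quenches rhodamine fluorescence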;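 on largest response in the series, negative = inhibition: 0% = enzyme reaction without inhibitor and -100% = no enzyme wells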
Conditions: Biochemical Sfp PPTase activity
Summary of the method: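 Fluorescence-quenching assay with 15 nM Sfp, 5 uM rhodamine-CoA and 12.5 uM BHQ-2-labelled ybbR peptide in pH 7.6 Hepes/MgCl2 buffer. Enzyme was pre-incubated with compound for 15 min at room temperature. Rate was taken from the 30-min fluorescence change (525/598 nm).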
Potency means the concentration at half of the fitted maximal effect.

Structure (SMILES)	largest response in the series, negative = inhibition	Potency
CCc1c(C)nc(N)n2c(SCC(=O)NC3CCCCC3)nnc12	11.3%	–
COc1cc(C(=O)NCc2cc3cc(Cl)ccc3n2C)cc(OC)c1OC	9.69%	–
Cc1ccc(OCc2nnc(SC3CCc4ccccc4C3=O)n2C)cc1 (centres undefined)	–	25.1 µM (active)
COc1ccc(OC)c(C(c2nnnn2C(C)(C)C)N2CCc3ccccc3C2)c1 (centres undefined)	6.02%	–
Cc1cc(NC(=O)CSc2nc3c(cc2C#N)CCCCC3)no1	15.4%	–
CCN(C(=O)c1cc([N+](=O)[O-])ccc1NCc1cccnc1)c1ccccc1	-0.174%	–
O=C(CN(Cc1ccc(Br)cc1)S(=O)(=O)c1ccccc1)NCc1ccncc1	-4.2%	–
CC(=O)c1ccc(S(=O)(=O)NCc2nnnn2-c2ccccc2)cc1	25.6%	–
CCOc1ccc(N2C(=O)CC(N(O)c3ccccc3)C2=O)cc1 (centres undefined)	-14.7%	–
CC(C)(C)c1cc(C(=O)NCc2cccnc2)ccn1	-7%	–
O=C(c1cc(COc2cccc(C(F)(F)F)c2)on1)N1CCSCC1	-6.37%	–
Cc1ccc(C(=O)O)cc1NC(=O)c1ccc(Cn2nc(C)c(Cl)c2C)o1	–	56.2 µM (active)
CCN1CCCC1CNC(=O)c1cc2cc(OC)c(OC)cc2[nH]1 (centres undefined)	18.4%	–
COc1ccccc1-c1nnc(SCC(=O)Nc2ccccc2)o1	1.67%	–
COC(=O)CCc1ccccc1S(=O)(=O)N(CCC(=O)OC)Cc1ccccc1	-14.7%	–
Cn1cnc2c1c(=O)n(Cc1ccccc1C#N)c(=O)n2C	4.28%	–
CC(OC(=O)CN1C(=O)COc2ccccc21)C(=O)NCc1ccc(F)cc1 (centres undefined)	16.7%	–
COc1ccc(C(=O)NC2CCN(C(=O)Nc3ccc(F)cc3)CC2)cc1	-6.23%	–
CCOc1ccc(-n2c(N)c(C(=O)NCC3CCCO3)sc2=S)cc1 (centres undefined)	–	50.1 µM (active)
COc1ccc(C(=O)Nc2c(Cl)cc(Cl)cc2C(=O)N2CCC(C)CC2)cc1	11.9%	–

Structure (SMILES)	largest response in the series, negative = inhibition	Potency
N#CCc1ccc(NC(=O)c2ccccc2C(=O)Nc2ccc(CC#N)cc2)cc1	5.96%	–
O=C(NC(=S)Nc1ccccc1N1CCCCC1)c1ccc(F)cc1	5.51%	–
COc1ccc(N(Cc2cc3cc(OC)ccc3[nH]c2=O)S(C)(=O)=O)cc1	-8.56%	–
O=C(CN1CCN(S(=O)(=O)c2ccc(Cl)s2)CC1)NCc1ccc(Cl)cc1	–	56.2 µM (active)
CN(CC(=O)NCCN1CCOCC1)S(=O)(=O)c1ccc(F)cc1	16.5%	–
Cc1nc2cnc(N3CCNCC3)nc2n(CCc2ccccc2)c1=O	-8.2%	–
Cc1ccnc(NS(=O)(=O)c2ccc(NC(=O)c3ccc(S(=O)(=O)N4CCOCC4)cc3)cc2)n1	28.5%	–
CN(C)c1ccc(NC(=O)CN2C3CCCC2CC(NC(=O)c2ccccc2)C3)cc1 (centres undefined)	-10%	–
S=c1[nH]nc(COc2ccccc2)n1-c1ccccc1	21.2%	–
CCOC(=O)c1c(C)[nH]c(=S)c(C#N)c1-c1ccccc1	–	79.4 µM (active)
O=S(=O)(c1cccc(Cn2nnc(-c3ccc(F)cc3)n2)c1)N1CCOCC1	3.33%	–
COc1cc(OC)cc(C(=O)Nc2nnc(SCC(=O)NCC3CCCO3)s2)c1 (centres undefined)	-4.79%	–
COc1ccc(OC)c(CCNC(=O)CCn2ccc3cc(S(=O)(=O)N4CCCC4)ccc32)c1	4.91%	–
O=S(=O)(c1ccc(F)cc1)N1CCN=C1SCc1cccc(F)c1	5.65%	–
Cc1ncn(C23CC4CC(CC(O)(C4)C2)C3)n1	17.6%	–
CCCCNC(=O)CCn1nc(-c2ccc(Cl)cc2)ccc1=O	10.2%	–
COc1ccc(C(=O)O/N=C(\N)Cc2ccc(Cl)cc2Cl)cc1OC	0.628%	–
CC(=O)Nc1ccc(N2C(=O)CC(Sc3nccc(C)n3)C2=O)cc1 (centres undefined)	11.7%	–
CC(O)c1nc2c(c(=O)n(C)c(=O)n2C)n1C (centres undefined)	11.9%	–
O=c1cc(-c2ccc(O)cc2)oc2c(-c3cc(-c4cc(=O)c5c(O)cc(O)cc5o4)ccc3O)c(O)ccc12	-11.5%	–

Structure (SMILES)	largest response in the series, negative = inhibition	Potency
CC(=O)Nc1ccc(S(=O)(=O)N2N=NC3C2C2CC4C3(CN(C(=O)OC(C)(C)C)S4(=O)=O)O2)cc1 (centres undefined)	11.6%	–
COc1ccc(CN2CCN(C(=O)CCC(=O)Nc3nnc(C(C)C)s3)CC2)cc1F	17.5%	–
COc1cc(OC)c(OC)cc1CN1CCN(C(=O)c2cccc3ccccc23)CC1	-29.2%	–
O=C(CNC(=O)c1ccccc1)Oc1ccc([N+](=O)[O-])cc1	7.55%	–
C/C(=N\Nc1ncc(Cl)cc1Cl)c1ccc(S(=O)(=O)NCc2ccco2)cc1	-16.4%	–
CCOC(=O)N1CCN(S(=O)(=O)c2ccc(Br)cc2)CC1	12.6%	–
CN1CCN(c2ccccc2NC(=O)COc2ccc(C3CCCCC3)cc2)CC1	-19.2%	–
Cc1ccc(/C=C/C(=O)Nc2ccc([N+](=O)[O-])c(NC(=O)/C=C/c3ccc(C)o3)c2)o1	–	17.8 µM (active)
NC(N)=N/N=C/c1ccc(OCc2ccc(Cl)cc2Cl)cc1	–	31.6 µM (active)
FC(F)Oc1ccc(NC(=S)NCc2ccco2)cc1Cl	-3.21%	–
CCOc1ccc2nc(C(=O)N3CCCC(C)C3)sc2c1 (centres undefined)	–	25.1 µM (active)
CCCn1c(SCC(=O)c2ccc3c(c2)OCCO3)nnc1C(C)C	–	79.4 µM (active)
COc1cccc(N(C(=O)c2snc(C(N)=O)c2N)C(C(=O)NCC2CCCO2)c2c[nH]c3ccccc23)c1 (centres undefined)	-7.12%	–
O=C(c1ccncc1)N1CCC2(CCCN(C(c3ccccc3)c3ccccc3)C2)CC1	-0.961%	–
COc1ccccc1Oc1nc(-c2cccnc2)nc2ccccc12	-13.5%	–
CCc1nc2ccc(C(=O)N3CCN(c4cccc(Cl)c4)CC3)cc2nc1CC	-10.1%	–
Cn1ncc2c(N3CCCCC3)nc(NCCCO)nc21	14.5%	–
NC(=O)c1c(Nc2nc3c(F)cccc3s2)sc2c1CCCC2	–	44.7 µM (active)
Cc1cccc(OP(=O)(Nc2c(C)n(C)n(-c3ccccc3)c2=O)Oc2cccc(C)c2)c1	2%	–
